High-throughput results from PubChem BioAssay.
This is a sample that favours compounds with a hit; in the whole collection about 19% have one here.
TGFb inhibitor – qHTS for Inhibitors of TGF-b | HepG2 CAGA-GFP TGF-b/SMAD3 reporter, GFP fluorescence, 18 h; TGF-beta stimulated, 500 pg/mL final | Potency, µM (top dose mostly 46.1 µM), for inactives: at the top dose activity, negative = inhibition, usual class: inhibitors | 410,000 compounds, 1.2% hits | AID 588855, 2011; further: potency means the concentration at half of the fitted maximal effect; on the % scale 0 is the no-effect control and ±100 the full control effect; nearly all actives have a fitted effect of over 65% in size
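HEPG2 CAGA-GFP, 1000 cells/well; 2 h settle, 37 C; cpd via pin tool; TGF-b 500 pg/mL final; 18 h, 37 C; GFP imaging ex488/em500-530; %Activity normalised to -TGF-b and +DMSO controls; CRC fit, curve class.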
DT40 TDP1 CPT – qHTS for Inhibitors of human tyrosyl-DNA phosphodiesterase 1 (TDP1): qHTS in cells in presence of CPT. chicken DT40 Tdp1-/-;hTDP1 cells + 20 nM CPT, ATP luminescence, 48 h. Potency, µM (titrated, usually from 46.2 µM), for inactives: at the top dose activity change, negative = growth inhibition, hits mostly inhibitors. 420,000 compounds, 12% hits. AID 686979, 2013; further: potency means the concentration at half of the fitted maximal effect; on the % scale 0 is the no-effect control and ±100 the full control effect; nearly all actives have a fitted effect of over 55% in size
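Cell growth measured by CellTiter-Glo luminescence after a minimum 48 h, 37 C compound exposure with 20 nM CPT in Tdp1-knockout DT40 cells stably expressing hTDP1, seeded 400/well; qHTS titration format.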
DT40 TDP1 no CPT – qHTS for Inhibitors of human tyrosyl-DNA phosphodiesterase 1 (TDP1): qHTS in cells in absence of CPT. DT40 Tdp1-/- hTDP1 cells, no CPT, ATP luminescence, 48 h. Potency, µM (titrated, usually from 46.2 µM), for the others: at the highest dose activity change, negative = growth inhibition, most hits filed as inhibitors. 420,000 compounds, 15% hits. AID 686978, 2013; further: potency means the concentration at half of the fitted maximal effect; on the % scale 0 is the no-effect control and ±100 the full control effect; nearly all actives have a fitted effect of over 55% in size
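Readout: luminescence from CellTiter-Glo after 30 min in the dark at RT. Cells: DT40 Tdp1-/- with stable hTDP1, 400/well. Exposure: compounds alone, ≥48 hr, 37 °C.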
ASM inhibitor – Inhibitors of Secretory Acid Sphingomyelinase (S-ASM): qHTS; Sphingomyelin phosphodiesterase (Homo sapiens), P17405; Potency, µM (doses to about 57.5 µM), for inactives: at the top dose activity change, negative = inhibition, usual class: inhibitors; AID 504937, 2011; placental ASM, HMU-PC fluorogenic substrate, 60 min; 340,000 compounds, 0.006% hits; further: potency means the concentration at half of the fitted maximal effect
Target sequence (P17405 47-631 limits assumed): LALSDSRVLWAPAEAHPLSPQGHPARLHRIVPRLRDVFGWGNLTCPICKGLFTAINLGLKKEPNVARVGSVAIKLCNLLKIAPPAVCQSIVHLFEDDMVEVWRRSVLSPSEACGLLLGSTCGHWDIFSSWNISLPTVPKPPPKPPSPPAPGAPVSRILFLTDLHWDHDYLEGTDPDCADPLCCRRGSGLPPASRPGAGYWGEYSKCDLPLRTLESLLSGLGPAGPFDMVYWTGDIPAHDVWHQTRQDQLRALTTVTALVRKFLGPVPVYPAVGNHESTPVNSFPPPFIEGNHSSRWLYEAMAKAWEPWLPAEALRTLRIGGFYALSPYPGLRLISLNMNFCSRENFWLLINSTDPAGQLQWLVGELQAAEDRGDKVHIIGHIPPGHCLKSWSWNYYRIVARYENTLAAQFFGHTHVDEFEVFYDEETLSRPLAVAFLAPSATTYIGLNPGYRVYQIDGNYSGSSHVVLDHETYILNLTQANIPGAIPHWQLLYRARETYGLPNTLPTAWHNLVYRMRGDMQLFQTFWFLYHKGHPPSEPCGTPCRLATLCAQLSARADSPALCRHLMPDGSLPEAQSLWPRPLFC
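HMU-PC0 cleavage (9 uM final) by human placental ASM, 60 min at 37 °C following 10 min compound exposure at RT; stopped at pH 10, fluorescence Ex 386/Em 447 nm.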
IL-1B inflam inh – qHTS for Inhibitors of Inflammasome Signaling: IL-1-beta AlphaLISA Primary Screen; activity change, % at 57.5 µM; THP-1 LPS/ATP IL-1B secretion, AlphaLISA, 16 h; active compounds read low; 360,000 compounds, 4.7% hits; in the data active means activity change below about -50%; inconclusive means mostly about -30% to -49%; further: on the % scale 0 is the no-effect control and ±100 the full control effect
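Secreted IL-1B measured by AlphaLISA bead assay after 16 h compound exposure of THP-1 cells; compounds (final up to 57.5 uM) added 1 h before LPS (250 ng/mL) and ATP (1.25 mM) stimulation; lower signal means less secretion.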
HepG2 tox – qHTS for Inhibitors of TGF-b: Cytotox Counterscreen. Potency, µM (titrated, usually from 46.1 µM), for the others: top-dose activity change, negative = cytotoxicity, usual class: cytotoxic. HepG2 CAGA-GFP viability, ATP luminescence, 18 h. 410,000 compounds, 0.76% hits; further: potency means the concentration at half of the fitted maximal effect
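HepG2 CAGA-GFP cells (1000/well, DMEM with 1% FBS) received compound, then TGF-beta at 500 pg/mL final, and were incubated 18 hours at 37 degrees C. Viability was read by CellTiter-Glo luminescence. Media-only wells were set as complete cell-killing and DMSO as no toxicity.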
* = called active by the depositor; i = inactive; ? = inconclusive; / = no result shown; [ ] = dose if it differs, or a comment. Unless noted, the call rests on the fitted dose curve; in most records, active means well fitted curve in the direction sought with a large enough effect; inconclusive means small, poorly fitted or top-dose-only effect, or another doubt; inactive means no such curve, though single readings can be large; an effect the other way counts as inactive or inconclusive.

SMILES	TGFb inhibitor	DT40 TDP1 CPT	DT40 TDP1 no CPT	ASM inhibitor	IL-1B inflam inh	HepG2 tox
CCOC(=O)c1c(NC(=O)CSc2nnc(-c3cccnc3)o2)sc(C(C)=O)c1C	7.0%	?	20.6µM*	-3.2%	11.8	-0.6%
COCCN(Cc1cc2cc(C)ccc2n2nnnc12)C(=S)Nc1ccc(C)cc1	1.0%	18.4µM*	23.1µM*	-4.8%	-7.5	9.2%
C=C(C)c1ccc(C(C)(C)NC(=O)N2CCN(C)CC2)cc1	-32.6%	16.4µM*	20.6µM*	4.5%	29.3	1.1%
CCCc1nc2ccc(Br)cn2c1Cc1ccccc1OC	15.8µM*	1.46µM*	0.82µM*	/	2.2	-48.7%
CCOc1ccc(NC(=O)CCc2c(C)nc3cc(-c4ccc(Cl)cc4)nn3c2C)cc1	8.4%	14.6µM*	16.4µM*	/	/	-0.3%
Fc1ccc(C2CC(c3ccco3)=NN2c2ccccc2)cc1 (stereo unspecified)	-2.4%	-2.8%	-1.5%	i	-25.3	-17.0%
Clc1ccc(-n2ncc3c(NCCCn4ccnc4)ncnc32)cc1	?	?	-23.5%	-3.9%	-17.7	5.8%
Cc1cccc(OCc2n[nH]c(=S)n2C2CCCCC2)c1	-27.8%	23.1µM*	?	-9.1%	20.8	-39.2%
CCN(C(=O)COC(=O)/C=C/c1cccc(Cl)c1)c1c(N)n(Cc2ccccc2)c(=O)[nH]c1=O	-10.9%	23.1µM*	?	3.3%	7.7	2.5%
Cc1cc(/C=C(\C#N)C(=O)O)c(C)n1CC1CCCO1 (stereo unspecified)	1.3%	?	20.6µM*	6.6%	-13.9	17.1%
Cc1ccc(C)c(-c2ccc(=O)n(Cc3cccc(Br)c3)n2)c1	?	-17.8%	?	-1.6%	-97.6*	-47.3%
O=C1C2C3C=CC(CC3)C2C(=O)N1c1cccc(C(F)(F)F)c1 (stereo unspecified)	-8.7%	13.9%	-4.5%	4.7%	-10.7	-13.9%
COc1ccc(-c2cc(C(F)(F)F)nc(SCC(=O)Nc3ccc(O)cc3)n2)cc1OC	-5.0%	/	/	/	/	0.1%
Cc1nc(Cl)c(S(N)(=O)=O)c(C)c1Cl	-4.4%	5.6%	0.5%	0.4%	41.2	2.4%
N#Cc1cc2c(nc1SCC(O)CS(=O)(=O)Cc1ccc(Cl)cc1)CCCC2 (stereo unspecified)	?	?	?	-17.1%	-61.3*	-15.7%
CCCNC(=O)C1(C)CCCN(C(=O)c2cccc(OC(F)(F)F)c2)C1 (stereo unspecified)	0.9%	-26.4%	?	/	20.9	-3.1%
CCOC(=O)CSc1nc2cc3c(cc2c(=O)n1CCCC(=O)NCc1ccc2c(c1)OCO2)OCO3	0.2%	?	?	/	/	-6.7%
COc1ccc(NC(=O)CSc2cc(C)nc3c(-c4ccccc4)cnn23)cc1	-12.9%	25.2%	?	-2.7%	20.1	18.5%
CCCC(=O)C1=C(c2ccc(C)c(C)c2)N(C(=O)CCC)n2c(CC)nnc2S1	-16.4%	?	23.1µM*	/	/	-27.4%
C=CCN(CC=C)C(=O)CCc1nnc(CCc2c[nH]c3ccccc23)o1	29.1%	11.2%	-13.7%	0.6%	-2.3	-0.3%
Cc1[nH]nc2c1C(c1cc(Br)cs1)C(C#N)=C(N)O2 (stereo unspecified)	10µM*	4.11µM*	5.17µM*	3.7%	-100.6*	-64.9%
COc1ccc(NC(=O)[C@@H](NC(=O)N2C[C@H]3C[C@@H](C2)c2cccc(=O)n2C3)C(C)C)cc1OC	2.5%	9.2%	24.2%	-0.6%	-8.6	-3.2%
CCc1nnc(NC(=O)CSc2nccn2-c2cccc(C)c2)s1	-0.4%	-21.2%	-13.3%	6.4%	6.7	-10.7%
Cc1ccc(-n2c(=O)c3c(cnn3C)n(Cc3ccccc3F)c2=O)cc1	2.9%	18.4µM*	-28.6%	/	/	3.7%
COc1ccc(N2C(=O)c3ccccc3NC2c2ccc(OC)c(COc3ccc(NC(C)=O)cc3)c2)cc1 (stereo unspecified)	-2.3%	?	?	/	/	-22.1%
SMILES	TGFb inhibitor	DT40 TDP1 CPT	DT40 TDP1 no CPT	ASM inhibitor	IL-1B inflam inh	HepG2 tox
CCOc1ccccc1C(=O)Nc1cccc(-c2ccc3nncn3n2)c1	5.0%	23.1µM*	23.1µM*	-2.0%	-8.1	14.8%
CCC(=O)N1CCc2cc(Br)cc(S(=O)(=O)N3CCN(c4cc(C)ccc4C)CC3)c21	-7.5%	14.8%	32.2%	/	/	1.1%
O=C(CC1C[C@H](C(=O)N2CCCCC2)[C@@]2(CCc3ccccc3)c3[nH]c4ccccc4c3CCN2C1=O)NCc1ccco1 (stereo partly specified)	-3.2%	13µM*	20.6µM*	-3.0%	-60.0*	-41.2%
Cc1ccc(CNC(=O)c2cc(S(=O)(=O)N3CCOCC3)cn2C)cc1	12.0%	3.5%	-13.5%	5.7%	-10.3	-8.6%
CCOC(=O)N1CCC(NC(=S)Nc2ccc3nc(N4CCN(C)CC4)cc(C)c3c2)CC1	?	-18.1%	?	120.1%	-100.2*	-20.9%
Cc1nn2c(SCC(=O)c3cccs3)cc(C(C)(C)C)nc2c1-c1ccccc1	?	?	?	-18.5%	26.2	-6.8%
O=[N+]([O-])c1ccc(N2N=C(c3ccco3)CC2c2ccccc2)cc1 (stereo unspecified)	-2.5%	?	?	2.1%	-55.1*	-1.4%
COc1ccc(OC)c(Nc2ncnc3sc(-c4ccccc4)cc23)c1	?	?	?	24.9%	27.8	-28.0%
Cc1nc(NC(=O)CCl)sc1C(=O)N(C)C	-17.5%	13µM*	14.6µM*	6.4%	-80.8*	-29.6%
C=CCn1c(=O)/c(=C/c2ccc(Cl)cc2)s/c1=C(/C#N)c1nnc2n1CCCCC2	-9.1%	?	?	-14.8%	-71.6*	-17.0%
O=C(NC(=S)Nc1ccccc1)C1CCCCC1	-16.4%	7.9%	9.4%	-3.3%	-6.4	-24.0%
COc1cccc(C(C(=O)NC(C)(C)C)N(Cc2ccco2)C(=O)CCC(=O)Nc2cc(C)on2)c1OC (stereo unspecified)	-0.5%	2.7%	29.1µM*	3.5%	-12.2	-7.5%
O=C(c1cc(=O)c2ccccc2o1)N1CCCc2ccccc21	-6.0%	1.6%	5.2%	-3.1%	22.1	-1.1%
CCCCCCCCCCCCN1[C@@H](CC(=O)OC)c2cc(C(F)(F)F)ccc2S1(=O)=O	4.2%	?	12.6µM*	-2.3%	37.5	-3.3%
Cc1ccc(SCc2cc(=O)n(C)[nH]2)cc1	2.9%	0.7%	4.1%	-2.1%	17.7	-7.4%
